We go through 22 compounds from PubChem BioAssay (Tox21).

Results filed as inconclusive are left out. Values without a mark were called inactive. Activity calls are given as the source filed them. Calls come from the whole dose curve; as a rule, active = well fitted curve in the direction sought with a large enough effect in the repeat runs; inconclusive = weak or mixed curves; inactive = no such curve, though single readings can be large; an effect the other way counts as inactive or inconclusive.

A short description of test [1]: A CellTox Green Cytotoxicity Assay to monitor cytotoxicity in HEK293 cells - 40 hour (AID 1224871). Note: nearly all actives have a fitted effect of over 45% in size. Note: potency is the fitted concentration of half-maximal effect. The gist of the method:
(§1)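 Cells (HEK293, 600/well) and dye reagent are dispensed together. After 5 h at 37 C, 23 nL compound is pinned in. Plates stay at 37 C for 40 h with fluorescence read at 0h, 8h, 16h, 24h, 32h and 40h.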

Test [2] can be described thus: qHTS RealTime-Glo MT Cell Viability Assay in HEK293 cells - 16 hour (AID 1224872). For activity change, negative = cytotoxicity: top concentration of the series differs between compounds. Note: nearly all actives have a fitted effect of over 50% in size. Note: potency is the fitted concentration of half-maximal effect. The gist of the method:
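HEK293 cells seeded with NanoLuc/prosubstrate reagent, rested 5 h at 37 C, then dosed and kept at 37 C up to 40 h. Nonlytic real-time luminescence from viable cells read at 0, 8, 16, 24, 32 and 40 h.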
Background: qHTS replaces the single test concentration by a dilution series.

Test [3] in a line: A CellTox Green Cytotoxicity Assay to monitor cytotoxicity in HEK293 cells - 24 hour (AID 1224875). Note: series mostly up to about 77 µM; nearly all actives have a fitted effect of over 45% in size. The method in brief:
as §1

The nature of test [4]: A CellTox Green Cytotoxicity Assay to monitor cytotoxicity in HepG2 cells - 16 hour (AID 1224876). Note: nearly all actives have a fitted effect of over 45% in size. The gist of the method:
(§2)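 Cells and non-lytic dye reagent are dispensed together (600 HepG2 cells/well) and incubated 5 h before DMSO compound transfer. Kinetic fluorescence is then recorded in the same wells during 40 h at 37 C.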

The nature of test [5]: A CellTox Green Cytotoxicity Assay to monitor cytotoxicity in HepG2 cells - 24 hour (AID 1224878). Note: nearly all actives have a fitted effect of over 45% in size. Note: potency is the fitted concentration of half-maximal effect. The method in brief:
as §2

Test [6] can be described thus: A CellTox Green Cytotoxicity Assay to monitor cytotoxicity in HepG2 cells - 40 hour (AID 1224879). Note: nearly all actives have a fitted effect of over 40% in size. Note: potency is the fitted concentration of half-maximal effect. The method in brief:
as §2

The nature of test [7]: qHTS RealTime-Glo MT Cell Viability Assay in HEK293 cells - 0 hour (AID 1224880). For activity change, negative = cytotoxicity: top concentration of the series differs between compounds. Note: nearly all actives have a fitted effect of over 45% in size. Note: potency is the fitted concentration of half-maximal effect. The method in brief: (§3)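 Real-time viability in HEK293: signal arises when living cells convert a prosubstrate for NanoLuc in the medium, so luminescence tracks viable cell number. Compound (23 nL, DMSO) added 5 h post-seeding; kinetic reads at 0–40 h, 37 C.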
Test [8] in a line: qHTS RealTime-Glo MT Cell Viability Assay in HepG2 cells - 8 hour (AID 1224873). Note: nearly all actives have a fitted effect of over 55% in size. The method in brief:
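Real-time viability: cells seeded at 600 per well together with NanoLuc and cell-permeant prosubstrate, compounds added after 5 h incubation. Luminescence tracked at 0, 8, 16, 24, 32 and 40 h of exposure.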

Test [9] in a line: qHTS RealTime-Glo MT Cell Viability Assay in HEK293 cells - 40 hour (AID 1224874). Note: nearly all actives have a fitted effect of over 50% in size. Note: potency is the fitted concentration of half-maximal effect. Particulars: RealTime-Glo luminescence; max response: active compounds read low. The gist of the method:
as §3

Test [10] can be described thus: qHTS RealTime-Glo MT Cell Viability Assay in HepG2 cells - 32 hour (AID 1224877). Note: nearly all actives have a fitted effect of over 55% in size. Note: potency is the fitted concentration of half-maximal effect. The method in brief:
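HepG2 cells (600/well) were dispensed with RealTime-Glo reagents, incubated 5 h at 37 °C, then treated with compounds in DMSO for up to 40 h. Nonlytic NanoLuc luminescence reflecting viable cells was read at each stated time point.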
% is set by controls: 0 for no effect and ±100 for the full control effect.

With `COCCOC(=O)C1=C(C)NC(C)=C(C(=O)OC/C=C/c2ccccc2)C1c1cccc([N+](=O)[O-])c1` (stereo not drawn), the Potency entry in [1], in test [2], in test [3], in test [4], in test [5] and in test [6] was “inactive” throughout. Also, in [7], the Potency was 5.35 µM (active).
Regarding `CCCCCCOC(=O)CCCCCCCC(=O)OCCCCCC`, the Potency entry in [1], in test [8], in test [3], in [4], in test [10] and in [5] was “inactive” each time. For the same compound, the Potency entry in test [6] and in [7] was “inactive” throughout. Besides, the max response in test [9] is 1.87%.
Take `CCCCCCCCCCCC(=O)[O][Sn]([CH2]CCC)([CH2]CCC)[O]C(=O)CCCCCCCCCCC`: the Potency is 6.74 µM (active) in test [1]; 7.56 µM (active) in test [9]; 19 µM (active) in test [10]; 19 µM (active) in [5]; 16.9 µM (active) in test [6]. For the same compound, the Potency entry in test [8], in test [3] and in [4] was “inactive” throughout.
With `CCNC(=O)N1CCN(CCCC(c2ccc(F)cc2)c2ccc(F)cc2)CC1`, the Potency result in test [1], in test [3], in [4], in test [10] and in [7] was “inactive” each time. For the same compound, the Potency in test [2] was 16.9 µM (active); in test [9] it was 16.9 µM (active); in [6], 21.3 µM (active).
Consider `CCCCCCCCSCCO`, for which the Potency result in test [1], in test [2], in test [3], in test [4], in test [10] and in test [7] was “inactive” throughout. Besides, in [9], the max response is 0.336%. In addition, the Potency in test [5] and in test [6] was 43.6 µM (active) throughout.
In the case of `N#C/C(=C1/SC[C@@H](c2ccc(Cl)cc2Cl)S1)n1ccnc1`, the Potency entry in test [1], in [2], in test [3], in test [4], in test [10] and in test [5] was “inactive” throughout. In addition, the Potency entry in [6] and in [7] was “inactive” each time. In addition, the max response in test [9] is -23.1%.
As to `CCCCOC(=O)CCS`, the Potency entry in test [1], in test [2], in [3], in [4], in test [10] and in test [6] was “inactive” each time. Moreover, in [9], the max response was 5.96%.
Take `O=C1OCCN1/N=C/c1ccc([N+](=O)[O-])o1`: the Potency result in test [1], in test [2], in [3], in test [4], in [10] and in test [5] was “inactive” each time. Further, the Potency result in test [6] was “inactive”. Also, the max response in test [9] is 2.01%.
Turning to `CN1C(=O)CC(C)(c2ccccc2)C1=O` (stereo not drawn), the Potency entry in test [1], in test [2], in test [3], in test [4], in test [10] and in test [5] was “inactive” throughout. In addition, the Potency entry in test [6] was “inactive”. Further, the max response in [9] is -3.29%.
In the case of `O=C(CCCN1CCN(c2ccc(F)cc2)CC1)NC1c2ccccc2CSc2ccccc21` (stereo not drawn), the Potency entry in test [1], in test [3] and in test [7] was “inactive” throughout. The Potency in test [2] is 19 µM (active); in test [9], 16.9 µM (active); in test [10], 23.9 µM (active); in test [5] it was 23.9 µM (active); in test [6] it was 23.9 µM (active).
For `CO[C@H]1C=CO[C@@]2(C)Oc3c(C)c(O)c4c(O)c(c5c(c4c3C2=O)=NC2(CCN(CC(C)C)CC2)N=5)NC(=O)/C(C)=C\C=C/[C@H](C)[C@H](O)[C@@H](C)[C@@H](O)[C@@H](C)[C@H](OC(C)=O)[C@@H]1C`, the Potency result in test [1], in test [3] and in test [4] was “inactive” throughout. Besides, the Potency was 42.7 µM (active) in test [2] and 38.1 µM (active) in test [9].
For the compound `C[Si]1(C)O[Si](C)(C)O[Si](C)(C)O1`, the Potency entry in [1], in test [2], in test [3], in test [4], in test [10] and in test [7] was “inactive” each time. Besides, the max response in [9] is 0.932%.
As to `O=C(CS)OCCOC(=O)CS`, the Potency result in test [1], in test [2], in [3], in test [4], in test [10] and in test [5] was “inactive” each time. Moreover, the Potency entry in [6] and in [7] was “inactive” each time. Moreover, in test [9], the max response is 0.141%.
Consider `COC(=O)Nc1nc2ccc(C(=O)c3cccs3)cc2[nH]1`, for which the Potency entry in test [1], in test [8], in test [3], in test [4], in test [10] and in [5] was “inactive” throughout. Also, the Potency is 0.134 µM (active) in test [9] and 0.107 µM (active) in test [6].
Regarding `Cc1cnc(C)c(C)n1`, the Potency result in test [1], in test [2], in test [4], in test [10], in test [5] and in test [6] was “inactive” in each case. The Potency entry in [7] is “inactive”. In [9], the max response is -11.2%.
Take `Cc1cc(C(=C2C=CC(=Nc3ccc(S(=O)(=O)O)cc3S(=O)(=O)O)C=C2)c2ccc(Nc3ccc(S(=O)(=O)O)cc3)cc2)ccc1N`: the Potency result in test [1], in [2], in test [3], in test [4], in [10] and in test [5] was “inactive” throughout. Moreover, the Potency entry in test [6] and in [7] was “inactive” throughout. Also, in [9], the max response is -3.61%.
`CN1CCN(c2c(F)cc3c(=O)c(C(=O)O)cn4c3c2OCN4C)CC1`: the cytotoxicity increase in test [1] was -7.47% [at 15.8 µM]; in [4] it was -5.53% [at 15.8 µM]; in [6] it was -7.78% [at 15.8 µM]. Also, the activity change, negative = cytotoxicity was 1.07% [at 15.8 µM] in [2] and -2.72% [at 15.8 µM] in test [7]. The max response in test [9] is 2.93%. The activity change in [3] was -4.87% [at 15.8 µM, active compounds read high]. In test [10], the activity change, negative = cytotoxic was -0.186% [at 15.8 µM].
As to `CC(CCO)CCc1ccccc1` (stereo not drawn), the Potency entry in test [1], in test [2], in test [3], in test [4], in test [10] and in [6] was “inactive” throughout. Also, in test [7], the Potency entry was “inactive”. Also, the max response in test [9] was -8.5%.
Take `CCOc1cc(N)c(Cl)cc1C(=O)NCC1CN(Cc2ccc(F)cc2)CCO1` (stereo not drawn): the Potency result in [1], in test [3], in test [4], in test [10], in test [5] and in test [6] was “inactive” in each case. In [7], the Potency entry is “inactive”. Moreover, the Potency in [2] and in test [9] was 16.9 µM (active) throughout.
With `C=CC(=O)NCOCC(C)C`, the Potency result in [1], in test [8], in test [3], in test [4], in test [10] and in [5] was “inactive” throughout. For the same compound, the Potency entry in test [6] and in test [7] was “inactive” throughout. Moreover, the max response in [9] is -14%.
With `Cc1cc(O)c2c(O)c3c(O)cccc3cc2c1`, the Potency entry in test [1], in test [2], in test [3], in test [4], in [10] and in [5] was “inactive” each time. The Potency entry in [6] and in test [7] was “inactive” throughout. In addition, the max response in test [9] was -16.2%.
Take `CC[C@@H]([C@H](C)O)n1ncn(-c2ccc(N3CCN(c4ccc(OC[C@@H]5CO[C@@](Cn6cncn6)(c6ccc(F)cc6F)C5)cc4)CC3)cc2)c1=O`: the Potency result in [1], in test [3], in test [4], in [5], in test [6] and in [7] was “inactive” in each case. Also, the Potency in test [2] and in [9] was 5.35 µM (active) throughout.
